# Source: PubChem
# Only a selection was taken, and hits are over-represented in it overall.
# Ba CapD inh: inhibitors of Bacillus anthracis CapD enzyme; z-score (no concentration beside the values); purified CapD enzyme, fluorescence intensity read-out; active compounds read low; 140,000 compounds, 0.23% hits; AID 492967; in the data active means z-score mostly below about -2.9, no sharp cut-off; inactive means mostly above about -1.9
# Active calls of the source: *; ! = a repeat was not active.
SMILES,Ba CapD inh
O=C(O)COc1ccccc1/C=C1/SC(=S)N(c2cccnc2)C1=O,-4*
C=CCn1c(SCC(=O)Nc2cccc(OC)c2)nnc1C(C)NC(=O)c1ccccc1 (stereo unspecified),0.36
O=C1NC(=Nc2ccccc2Br)SC1(CO)CO,-0.32
Cc1noc(/C=C/N(C)C)c1S(=O)(=O)NC1CCCCC1,-4.2*
CCN1CC(C)C(O)(c2ccccc2)CC1C (stereo unspecified),-0.32
Cc1ccc(S(=O)(=O)NCCC(=O)NC2CCCCC2)cc1,0.14
CCN1/C(=C\C(=S)Nc2ccccc2)Sc2ccccc21,-4.4*
CCCCC(=O)c1ccc(C)[nH]c1=S,-0.46
CCn1c2ccccc2c2cc(CN(CCOC(=O)N3CCN(C(=O)c4ccc(OC)c(F)c4)CC3)C(=O)OC(C)(C)C)ccc21,5.8
COC(=O)Oc1cc2oc(=O)sc2cc1Cl,-0.7
O=C(Cn1c(=O)n(CCc2ccccc2)c(=O)c2ccccc21)Nc1ccc(Cl)cc1,0.53
COc1cc(/C=C2/SC(=S)N(NC(C)=O)C2=O)ccc1O,-4.8*
CCOC(=O)N1CCN(C(=O)c2ccc3c(=O)n(Cc4ccc(Cl)cc4)c(=S)[nH]c3c2)CC1,0.55
CCc1ccc(N=Cc2c[nH]c3ccccc23)cc1,-0.06
Cc1ccc(C)n1-c1ccc(C(=O)O)cc1,-13*
O=c1c(N2CCN(c3ccccc3)CC2)csc2ccccc12,-2.5
CCOP(=O)(OCC)C(Nc1ccc([N+](=O)[O-])cc1)c1ccccc1 (stereo unspecified),-1.5
CC(=O)Oc1ccc(N(C(C)=O)S(=O)(=O)c2cccs2)cc1,-2.7
CSC(=CC(=O)c1cccc2ccccc12)SC,-1
O=C(COc1ccccc1)Nc1ccc(-c2cn3cccnc3n2)cc1,98
NC(CO)C(=O)NNCc1ccc(O)c(O)c1O (stereo unspecified),0.07
CC(=O)N1CCC(n2nc(-c3ccccc3)oc2=O)CC1,-0.98
O=C(NCc1ccccn1)c1ccc2c(c1)ncn2-c1ccc(OCc2ccccc2)cc1,-0.36
CN1C(=O)C(=Cc2ccc(-c3cccc(C(=O)O)c3)o2)C(=O)N(C)C1=S,-0.73
O=C(O)Cn1ncc2c1-c1ccoc1CC2,-1.4
SMILES,Ba CapD inh
CCN(CC)c1ccc2cc(-c3nc(-c4ccc(Br)cc4)cs3)c(=Nc3cccc(Br)c3)oc2c1,-0.055
O=c1c2ccc(N/N=C/c3c4ccccc4cc4ccccc34)c3cccc(c32)c2nc3ccccc3n12,-0.14
CN1CCN(C(c2ccncc2)c2ccc3cccnc3c2O)CC1 (stereo unspecified),-2.4
O=c1ccc2cc3c([nH]c4ccc(Br)cc43)oc-2c1O,-7.8*
O=C1CCCc2nc(N3CCCCC3)sc21,-4.3*
C=CCn1c(=O)c(C(=O)Nc2cccc(O)c2)c(O)c2ccccc21,-0.2
COC(=O)c1ccc2c(c1)NC(=O)c1ccccc1S2,-0.025
O=C(Nc1ccccc1F)c1ccc(N2CC3CC(C2)c2cccc(=O)n2C3)c(NC(=O)c2ccc(Br)o2)c1 (stereo unspecified),0.005
O=C(NCc1ccco1)C1c2ccccc2Oc2ccccc21,0
CCOCCOC(=O)C1=C(C)NC2=C(C(=O)CC(c3ccc(OC)cc3)C2)C1c1ccc(OCC)cc1 (stereo unspecified),39
COc1ccc(N=Cc2c(O)[nH]c(=S)[nH]c2=O)cc1,0.11
O=C(c1cccs1)N1CCCCC1,0.45
Cc1c(Cl)cccc1N=C1SCC(=O)N1Cc1ccco1,-0.23
CCOC(=O)c1nonc1N,-0.2
CSCCC(C(=O)O)N1C(=O)/C(=C/c2ccc(O)cc2)SC1=S (stereo unspecified),-4*
COC(=O)c1ccccc1NC(=O)c1cc(-c2ccco2)on1,0.52
Cc1cccc(N=C(N)N=C(N)N)c1C,0.34
COC(=O)NC1Sc2ccccc2N=C1c1ccccc1 (stereo unspecified),-1.1
COc1cc(C2Nc3cc(C)ccc3NC3=C2C(=O)CC(c2ccccc2)C3)cc(OC)c1OC (stereo unspecified),-0.49
CC(=O)Oc1cncc(C(=O)O)c1,-0.68
O=C(OCC(=O)N1CCc2ccccc21)C1CC2C=CC1C2 (stereo unspecified),0.73
COc1ccc(N(C(=O)C(C)C)S(=O)(=O)c2cccs2)cc1,-7*
O=C(CSCc1ccco1)NC1CC1,0.41
CCC(Cc1ccccc1)NC(=O)c1ccc2c(c1)NC(=O)c1ccccc1S2 (stereo unspecified),0.4
CC(=O)n1c(=O)c2ccccc2c(=O)n1-c1ccccc1,-4.7*
N=C(N)Sc1cn(Cc2ccccc2)c2ccccc12,-4.8*
COc1ccc(-n2c(=S)[nH]c3cc(C(=O)NCCSCc4ccccc4)ccc3c2=O)cc1OC,0.52
Cn1cccc1CN1CCN(C(=O)c2cccc(F)c2)CC1,0.06
